ELG1 DNA repair: qHTS screen for small molecules that inhibit ELG1-dependent DNA repair in human embryonic kidney (HEK293T) cells expressing luciferase-tagged ELG1 | HEK293T ELG1-luciferase reporter, luminescence, 16 h; DNA damage induced by 5-fluorouridine | Potency, µM (top dose mostly 46.1 µM), usual class: inhibitors | hit rate 2.3% among 330,000 | AID 504467, 2011; also: nearly all actives have a fitted effect of over 55% in size
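Reporter activity after DNA damage by 5-fluorouridine is monitored. Compound-treated cells incubate 16 hr at 37 °C, then ONE-Glo is added for 30 min before luminescence reading.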
HT1080-NT tox: qHTS for induction of synthetic lethality in tumor cells producing 2HG: qHTS for the HT-1080-NT fibrosarcoma cell line; HT-1080-NT fibrosarcoma viability, CellTiter-Glo ATP luminescence, 48 h; Potency, µM (titrated, usually from 46.1 µM), hits mostly cytotoxic; hit rate 1.6% among 360,000;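 also: NT is the 2HG producing partner of a matched IDH1 knockdown line; nearly all actives have a fitted effect of over 55% in size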
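Luminescent CellTiter-Glo readout after 48 hours of compound exposure at 37 degrees C defined viability of HT-1080-NT cells. Activity was normalized to DMSO wells and cell-free media wells; concentration-response curves were fitted and assigned curve classes.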
IL1B secr inh: qHTS for Inhibitors of Inflammasome Signaling: IL-1-beta AlphaLISA Primary Screen. hit rate 4.7% among 360,000. activity change, % at 57.5 µM. THP-1 LPS/ATP IL-1B secretion, AlphaLISA, 16 h; active compounds read low; in the data active = activity change below about -50%; inconclusive = mostly about -30% to -49%
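Secreted IL-1B measured by AlphaLISA bead assay after 16 h compound exposure of THP-1 cells; compounds (final up to 57.5 uM) added 1 h before LPS (250 ng/mL) and ATP (1.25 mM) stimulation; lower signal means less secretion.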
TDP1 cell CPT: qHTS for Inhibitors of human tyrosyl-DNA phosphodiesterase 1 (TDP1): qHTS in cells in presence of CPT | chicken DT40 Tdp1-/-;hTDP1 cells + 20 nM CPT, ATP luminescence, 48 h | Potency, µM (highest dose often 46.2 µM), hits mostly inhibitors | hit rate 12% among 420,000; also: nearly all actives have a fitted effect of over 55% in size
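Chicken DT40 Tdp1-/- cells stably complemented with human TDP1 were seeded at 400 cells/well in medium containing 20 nM camptothecin, exposed to pin-transferred compounds, and grown at 37 °C for at least 48 hr. Viability was read as ATP luminescence.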
HT1080 IDH1KD tx: qHTS for induction of synthetic lethality in tumor cells producing 2HG: qHTS for the HT-1080-IDH1KD cell line; HT-1080 IDH1 knockdown viability, ATP luminescence, 48 h; Potency, µM (titrated, usually from 46.1 µM), actives largely listed as cytotoxic; hit rate 2% among 360,000
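HT-1080-IDH1KD cells (IDH1 knocked down), 750/well in RPMI with 5% FBS, treated with compound 48 h at 37 degrees C. Viability by CellTiter-Glo luminescence, normalised to DMSO and no-cell wells; concentration-response curves classed.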
DT40 TDP1 no CPT: qHTS for Inhibitors of human tyrosyl-DNA phosphodiesterase 1 (TDP1): qHTS in cells in absence of CPT; DT40 Tdp1-/- hTDP1 cells, no CPT, ATP luminescence, 48 h; hit rate 15% among 420,000; Potency, µM (titrated, usually from 46.2 µM), usual class: inhibitors; AID 686978, 2013; also: nearly all actives have a fitted effect of over 55% in size
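Chicken DT40 Tdp1-/- cells stably complemented with human TDP1 were seeded at 400 cells/well with DMSO in place of 20 nM camptothecin. After compound pinning, cells grew at least 48 hr at 37 °C; viability read by CellTiter-Glo luminescence.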
Numbers stand for hits; – = inactive; ? = inconclusive; · = no result given; [ ] = remark or other dose. This is a sample that favours compounds with a hit; in the whole collection about 19% have one here. Unless noted, calls follow the shape of the dose curve; as a rule, active = well fitted curve in the direction sought with a large enough effect; inconclusive = small, poorly fitted or top-dose-only effect, or another doubt; inactive = no such curve, though single readings can be large; an effect the other way counts as inactive or inconclusive.

SMILES	ELG1 DNA repair	HT1080-NT tox	IL1B secr inh	TDP1 cell CPT	HT1080 IDH1KD tx	DT40 TDP1 no CPT
CCNC(=O)Nc1ccc(OC)cc1OC	–	–	–	–	–	–
CCN(C(=O)Cn1c(=O)oc2ccccc21)c1ccc(C)c(C)c1	–	–	–	–	–	–
O=C(CSC1=Nc2ccccc2N=C(c2ccc(F)cc2)C1)NCc1ccc(F)cc1	·	·	·	?	·	–
CN(CCc1ccccc1)C(=O)c1ccc(NC(=O)Cc2cccc(NC(=O)C3CCN(C(=O)C4CCC4)CC3)c2)cc1	·	–	–	16.4µM	–	20.6µM
COc1ccc(CC(=O)Nc2nc3ccccc3[nH]2)cc1	–	–	–	?	–	?
O=C(c1ccc(Cl)cc1)N(Cc1ccco1)C1CCS(=O)(=O)C1 (stereo unspecified)	–	–	–	–	–	–
Cc1cccc(NC(=O)CN(C)S(=O)(=O)c2ccc3c(c2)c(=O)n(C)c(=O)n3C)c1	·	·	·	–	·	–
COc1cc(/C=C2\C=Cc3ccccc32)cc(OC)c1OC	·	·	·	?	·	16µM
COCCCNC(=O)C(=O)NCC(c1ccc2c(c1)OCO2)N1CCOCC1 (stereo unspecified)	·	·	·	–	·	?
CCOc1ccc2[nH]c(=O)c(CN(Cc3ccccc3)C(=O)N3CCCC3)cc2c1	?	–	–	21µM	–	?
CC(C)(CC(=O)N1CCN(c2ccc(Cl)cc2)CC1)CC1=NS(=O)(=O)c2ccccc2N1	?	?	-51	18µM	–	12µM
COCC(C)NC(=O)NC1(C(F)(F)F)Oc2ccc(Cl)cc2O1 (stereo unspecified)	–	–	–	13µM	?	13µM
O=C(CCCc1ccccc1)c1ccc2c(c1)OCCO2	?	–	–	–	–	–
CCOC(=O)c1c(-c2ccc(OC)cc2)nc2nonc2c1N	–	–	–	?	–	2.6µM
O=C(Nc1cccnc1)c1ccc(Br)s1	–	?	–	?	10µM	?
Cc1ccc(N=Nc2c(C)[nH]n(C(N)=S)c2=O)cc1C	?	–	–	1.8µM	–	1.6µM
Cc1ccc(C)c(N2CCN(S(=O)(=O)c3cc(C(=O)Nc4ccccc4C(F)(F)F)ccc3F)CC2)c1	·	·	·	12µM	·	13µM
NS(=O)(=O)c1ccc(CCNC(=O)c2ccc(Cn3c(=O)[nH]c4ccccc4c3=O)cc2)cc1	–	–	–	–	–	–
CCOC(=O)N1CCC(n2c(SCC(=O)NCc3ccccc3)nc3ccccc3c2=O)CC1	?	–	–	23.1µM	–	20.6µM
Cc1ccc(NC(=O)CC(C)CC(=O)NCc2ccccc2)cc1Cl (stereo unspecified)	–	–	–	13µM	–	?
COc1ccc(OCCCC(=O)NCCc2nc3ccccc3[nH]2)cc1	–	–	–	–	–	–
CC1(c2cccc(Br)c2)NC(=O)N(CC(=O)Nc2ccc(F)cc2)C1=O (stereo unspecified)	–	–	–	–	–	?
CC(=O)Nc1ccc(NC(=O)c2nc(S(=O)(=O)Cc3ccccc3)ncc2Cl)cc1	?	–	·	0.26µM	–	0.46µM
CCNC(=S)N(CCc1c(C)[nH]c2ccc(F)cc12)Cc1cccnc1	–	–	–	?	–	26µM
C(=N\Nc1nccc(-c2cccnc2)n1)/c1ccccc1	?	–	-54.5	0.0326µM	–	?
SMILES	ELG1 DNA repair	HT1080-NT tox	IL1B secr inh	TDP1 cell CPT	HT1080 IDH1KD tx	DT40 TDP1 no CPT
CCCCNC(=S)N(C)/N=C/c1ccc(OCC(=O)Nc2ccc(OC)cc2)c(OC)c1	10.3µM	–	?	23.1µM	–	?
COc1ccc(C(=O)N/N=C/c2ccc(OC)c(OS(=O)(=O)c3ccccc3)c2)cc1	?	–	–	–	?	16µM
O=c1onc(-c2ccccc2)n1Cc1ccc([N+](=O)[O-])cc1	·	–	–	–	–	–
CC(=NNC(=S)Nc1ccccc1Cl)c1ccccn1	·	–	-102.0	0.013µM	?	0.146µM
CCN(CC(=O)Nc1c(F)cccc1F)C(=O)CCNC(=O)c1ccco1	–	–	–	–	–	–
COc1ccc(/C=C2\SC(=O)N(CC(=O)NNC(=O)c3ccccc3O)C2=O)cc1	–	–	–	–	?	–
O=C(c1cnc(N2CCCCC2)c2ccccc12)N1CCN(c2ccc(Cl)cc2)CC1	·	·	·	15µM	·	23µM
COc1ccccc1-c1cc2c(c(OC)c1)OCCN(C(=O)Cn1nc(-c3ccccc3)c3ccccc3c1=O)C2	·	·	·	–[9.04 µM]	·	–
Nc1nc(CN2CCN(Cc3ccccc3)CC2)nc(Nc2ccccc2)n1	–	?	–	–	?	–
O=C(NCC1CCC2(CCN(Cc3ccc4ncccc4c3)CC2)O1)C1CCCO1 (stereo unspecified)	·	·	·	–	·	–
COc1ccc(Cn2c(C(=O)O)c(CNCCc3cc(OC)ccc3OC)c3ccc(C)cc32)cc1	·	·	·	?	·	16.4µM
O=C(c1ccco1)N1CCC2(CCCN(c3ncccn3)C2)CC1	·	·	·	–	·	–
CC(C)OCC(O)CN1CCC(Cc2ccccc2)CC1 (stereo unspecified)	–	–	–	–	–	–
O=C(/C=C/c1cccc([N+](=O)[O-])c1)NC(=S)Nc1ccc(CN2CCOCC2)cc1	–	–	-94	16µM	–	18µM
O=C(COC(=O)c1ccco1)NC1CCCCC1	–	–	–	–	–	–
